According to the supplement of paper PMC11732987, “Enantioselective OTUD7B fragment discovery through chemoproteomics screening and high-throughput optimisation” (Communications Chemistry, 2025):

Tests used:
Experiment in all cases: log2 ratio of Biotin-Ahx-Ub-VS probe labelling (fragment/DMSO); higher = less target engagement (more negative = stronger competition), active = hit call of the paper (q ≤ 0.05, log2 ratio ≤ -1)
Settings in all cases: compound concentration: 200 uM; treatment time: 3 h
[1] = molecular target: T1, USP19 (UniProt O94966)
T1 sequence (whole entry): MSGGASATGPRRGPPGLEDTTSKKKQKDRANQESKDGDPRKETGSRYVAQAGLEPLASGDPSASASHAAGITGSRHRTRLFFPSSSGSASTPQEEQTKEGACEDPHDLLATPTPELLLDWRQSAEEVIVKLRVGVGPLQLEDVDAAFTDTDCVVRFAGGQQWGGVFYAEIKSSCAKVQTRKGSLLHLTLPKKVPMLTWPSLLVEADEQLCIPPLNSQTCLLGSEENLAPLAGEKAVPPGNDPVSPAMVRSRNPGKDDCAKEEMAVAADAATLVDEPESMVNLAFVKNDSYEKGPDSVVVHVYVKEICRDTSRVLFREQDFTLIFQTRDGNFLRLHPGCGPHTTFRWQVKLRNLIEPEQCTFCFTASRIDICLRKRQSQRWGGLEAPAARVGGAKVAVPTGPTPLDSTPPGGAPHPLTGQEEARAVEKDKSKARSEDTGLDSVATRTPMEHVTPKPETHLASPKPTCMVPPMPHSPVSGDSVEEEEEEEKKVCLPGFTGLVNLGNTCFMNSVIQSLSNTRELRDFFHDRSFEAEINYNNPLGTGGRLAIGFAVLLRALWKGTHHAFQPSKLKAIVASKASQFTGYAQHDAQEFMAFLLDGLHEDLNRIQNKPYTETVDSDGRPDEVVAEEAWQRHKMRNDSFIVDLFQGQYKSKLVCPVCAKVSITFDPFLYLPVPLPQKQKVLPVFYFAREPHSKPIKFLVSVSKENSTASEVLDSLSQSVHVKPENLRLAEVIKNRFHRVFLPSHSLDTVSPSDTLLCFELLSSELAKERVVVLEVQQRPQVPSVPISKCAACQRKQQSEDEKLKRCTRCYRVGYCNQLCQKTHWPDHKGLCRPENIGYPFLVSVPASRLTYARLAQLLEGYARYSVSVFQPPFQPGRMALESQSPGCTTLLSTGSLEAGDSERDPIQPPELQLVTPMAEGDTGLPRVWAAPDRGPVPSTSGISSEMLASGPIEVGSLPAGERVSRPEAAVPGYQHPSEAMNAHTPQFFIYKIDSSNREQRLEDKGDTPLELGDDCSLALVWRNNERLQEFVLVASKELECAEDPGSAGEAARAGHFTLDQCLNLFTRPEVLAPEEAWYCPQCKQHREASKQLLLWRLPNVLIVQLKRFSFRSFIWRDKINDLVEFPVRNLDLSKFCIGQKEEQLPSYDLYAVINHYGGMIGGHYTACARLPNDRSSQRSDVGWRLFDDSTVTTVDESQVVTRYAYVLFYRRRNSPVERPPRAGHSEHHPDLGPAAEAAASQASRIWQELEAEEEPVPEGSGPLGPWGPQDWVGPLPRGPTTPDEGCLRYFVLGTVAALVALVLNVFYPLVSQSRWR
Summary of the method: (§1)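 Each value is an average log2 ratio of fragment to vehicle, tested by unpaired t-test. The underlying Spectronaut label-free quantities were global-median-normalised, and only proteins with ≥2 unique peptides were included. Triplicate HEK293T lysate samples (495 µg) were exposed to fragment at 200 µM or vehicle for 3 h, then to Biotin-Ahx-Ub-VS at 0.5 µM final for 1 h, before NeutrAvidin enrichment of labelled DUBs, LysC and trypsin digestion, and diaPASEF LC-MS/MS.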

[2] = molecular target: T2, USP22 (UniProt Q9UPT9)
T2 sequence (whole entry): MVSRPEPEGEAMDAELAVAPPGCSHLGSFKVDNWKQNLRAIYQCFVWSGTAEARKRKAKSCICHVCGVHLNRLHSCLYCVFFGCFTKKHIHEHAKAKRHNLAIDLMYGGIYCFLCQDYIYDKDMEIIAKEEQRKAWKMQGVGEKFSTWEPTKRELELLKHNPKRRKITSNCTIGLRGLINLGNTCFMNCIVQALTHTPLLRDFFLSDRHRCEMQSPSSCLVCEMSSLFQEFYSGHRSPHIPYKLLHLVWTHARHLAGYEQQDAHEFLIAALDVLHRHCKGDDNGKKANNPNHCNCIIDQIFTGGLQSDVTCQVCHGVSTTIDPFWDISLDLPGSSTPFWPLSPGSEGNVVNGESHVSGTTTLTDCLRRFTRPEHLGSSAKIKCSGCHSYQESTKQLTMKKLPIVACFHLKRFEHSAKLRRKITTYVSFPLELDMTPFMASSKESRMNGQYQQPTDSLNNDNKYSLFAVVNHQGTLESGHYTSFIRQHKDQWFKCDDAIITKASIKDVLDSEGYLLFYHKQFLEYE
Summary of the method: as §1

[3] = molecular target: USP24 (UniProt Q9UPU5)
Summary of the method: as §1

[4] = molecular target: T3, USP25 (UniProt Q9UHP3)
T3 sequence (whole entry): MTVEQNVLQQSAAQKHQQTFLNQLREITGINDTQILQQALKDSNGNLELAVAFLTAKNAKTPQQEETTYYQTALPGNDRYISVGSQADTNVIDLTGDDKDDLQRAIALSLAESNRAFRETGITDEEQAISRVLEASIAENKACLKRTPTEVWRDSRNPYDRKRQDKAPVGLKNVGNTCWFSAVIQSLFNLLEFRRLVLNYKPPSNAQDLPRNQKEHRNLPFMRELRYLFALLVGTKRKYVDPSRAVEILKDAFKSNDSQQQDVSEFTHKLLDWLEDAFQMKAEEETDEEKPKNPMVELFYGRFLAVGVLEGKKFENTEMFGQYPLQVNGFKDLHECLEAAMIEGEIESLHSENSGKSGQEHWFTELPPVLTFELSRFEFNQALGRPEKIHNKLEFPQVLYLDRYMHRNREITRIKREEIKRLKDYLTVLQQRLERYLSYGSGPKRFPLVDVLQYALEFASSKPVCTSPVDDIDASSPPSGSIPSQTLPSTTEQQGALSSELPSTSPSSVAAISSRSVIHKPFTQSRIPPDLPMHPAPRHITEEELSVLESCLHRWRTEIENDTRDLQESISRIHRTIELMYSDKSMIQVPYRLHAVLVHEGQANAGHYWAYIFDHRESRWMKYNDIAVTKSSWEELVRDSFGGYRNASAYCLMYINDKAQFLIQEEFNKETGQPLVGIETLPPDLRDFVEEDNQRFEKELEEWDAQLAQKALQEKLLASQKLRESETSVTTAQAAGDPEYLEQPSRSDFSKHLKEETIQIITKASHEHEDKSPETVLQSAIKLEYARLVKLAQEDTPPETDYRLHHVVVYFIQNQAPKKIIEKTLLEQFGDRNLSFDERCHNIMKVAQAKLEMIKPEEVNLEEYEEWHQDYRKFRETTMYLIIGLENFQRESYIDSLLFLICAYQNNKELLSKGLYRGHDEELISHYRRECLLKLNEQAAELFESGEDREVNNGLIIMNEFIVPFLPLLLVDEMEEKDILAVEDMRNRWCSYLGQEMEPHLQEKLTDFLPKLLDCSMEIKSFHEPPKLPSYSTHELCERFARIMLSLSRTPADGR
Summary of the method: as §1

[5] = molecular target: T4, USP28 (UniProt Q96RU2)
T4 sequence (whole entry): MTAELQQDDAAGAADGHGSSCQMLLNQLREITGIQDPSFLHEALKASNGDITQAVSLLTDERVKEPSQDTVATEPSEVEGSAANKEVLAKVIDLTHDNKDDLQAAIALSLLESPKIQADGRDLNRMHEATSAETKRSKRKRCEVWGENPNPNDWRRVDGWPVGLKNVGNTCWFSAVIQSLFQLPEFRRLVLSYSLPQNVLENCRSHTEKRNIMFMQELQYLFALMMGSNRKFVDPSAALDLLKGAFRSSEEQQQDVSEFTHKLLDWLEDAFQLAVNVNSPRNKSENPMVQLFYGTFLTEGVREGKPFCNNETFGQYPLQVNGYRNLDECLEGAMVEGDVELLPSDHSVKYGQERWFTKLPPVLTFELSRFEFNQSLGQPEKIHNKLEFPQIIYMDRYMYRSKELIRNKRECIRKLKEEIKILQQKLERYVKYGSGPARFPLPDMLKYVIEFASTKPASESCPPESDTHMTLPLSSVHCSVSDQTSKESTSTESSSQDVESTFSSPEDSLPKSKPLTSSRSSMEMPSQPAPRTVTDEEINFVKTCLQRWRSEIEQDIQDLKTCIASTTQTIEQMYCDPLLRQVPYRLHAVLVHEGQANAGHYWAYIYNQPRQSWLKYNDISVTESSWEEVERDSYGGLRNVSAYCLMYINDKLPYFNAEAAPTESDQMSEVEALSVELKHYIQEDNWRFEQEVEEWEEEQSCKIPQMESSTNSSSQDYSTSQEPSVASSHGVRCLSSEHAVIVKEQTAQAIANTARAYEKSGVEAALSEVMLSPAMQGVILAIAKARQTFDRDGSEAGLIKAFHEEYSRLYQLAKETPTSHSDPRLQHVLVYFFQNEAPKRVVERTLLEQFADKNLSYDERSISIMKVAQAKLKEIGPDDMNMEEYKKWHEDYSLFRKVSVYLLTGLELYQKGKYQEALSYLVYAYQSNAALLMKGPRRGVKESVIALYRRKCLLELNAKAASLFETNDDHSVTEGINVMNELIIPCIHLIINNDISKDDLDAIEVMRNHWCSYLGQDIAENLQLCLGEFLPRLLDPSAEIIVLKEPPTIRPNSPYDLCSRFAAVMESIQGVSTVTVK
Summary of the method: as §1

Measured: log2 ratio of Biotin-Ahx-Ub-VS probe labelling

Chain of USP24 (Q9UPU5 whole entry): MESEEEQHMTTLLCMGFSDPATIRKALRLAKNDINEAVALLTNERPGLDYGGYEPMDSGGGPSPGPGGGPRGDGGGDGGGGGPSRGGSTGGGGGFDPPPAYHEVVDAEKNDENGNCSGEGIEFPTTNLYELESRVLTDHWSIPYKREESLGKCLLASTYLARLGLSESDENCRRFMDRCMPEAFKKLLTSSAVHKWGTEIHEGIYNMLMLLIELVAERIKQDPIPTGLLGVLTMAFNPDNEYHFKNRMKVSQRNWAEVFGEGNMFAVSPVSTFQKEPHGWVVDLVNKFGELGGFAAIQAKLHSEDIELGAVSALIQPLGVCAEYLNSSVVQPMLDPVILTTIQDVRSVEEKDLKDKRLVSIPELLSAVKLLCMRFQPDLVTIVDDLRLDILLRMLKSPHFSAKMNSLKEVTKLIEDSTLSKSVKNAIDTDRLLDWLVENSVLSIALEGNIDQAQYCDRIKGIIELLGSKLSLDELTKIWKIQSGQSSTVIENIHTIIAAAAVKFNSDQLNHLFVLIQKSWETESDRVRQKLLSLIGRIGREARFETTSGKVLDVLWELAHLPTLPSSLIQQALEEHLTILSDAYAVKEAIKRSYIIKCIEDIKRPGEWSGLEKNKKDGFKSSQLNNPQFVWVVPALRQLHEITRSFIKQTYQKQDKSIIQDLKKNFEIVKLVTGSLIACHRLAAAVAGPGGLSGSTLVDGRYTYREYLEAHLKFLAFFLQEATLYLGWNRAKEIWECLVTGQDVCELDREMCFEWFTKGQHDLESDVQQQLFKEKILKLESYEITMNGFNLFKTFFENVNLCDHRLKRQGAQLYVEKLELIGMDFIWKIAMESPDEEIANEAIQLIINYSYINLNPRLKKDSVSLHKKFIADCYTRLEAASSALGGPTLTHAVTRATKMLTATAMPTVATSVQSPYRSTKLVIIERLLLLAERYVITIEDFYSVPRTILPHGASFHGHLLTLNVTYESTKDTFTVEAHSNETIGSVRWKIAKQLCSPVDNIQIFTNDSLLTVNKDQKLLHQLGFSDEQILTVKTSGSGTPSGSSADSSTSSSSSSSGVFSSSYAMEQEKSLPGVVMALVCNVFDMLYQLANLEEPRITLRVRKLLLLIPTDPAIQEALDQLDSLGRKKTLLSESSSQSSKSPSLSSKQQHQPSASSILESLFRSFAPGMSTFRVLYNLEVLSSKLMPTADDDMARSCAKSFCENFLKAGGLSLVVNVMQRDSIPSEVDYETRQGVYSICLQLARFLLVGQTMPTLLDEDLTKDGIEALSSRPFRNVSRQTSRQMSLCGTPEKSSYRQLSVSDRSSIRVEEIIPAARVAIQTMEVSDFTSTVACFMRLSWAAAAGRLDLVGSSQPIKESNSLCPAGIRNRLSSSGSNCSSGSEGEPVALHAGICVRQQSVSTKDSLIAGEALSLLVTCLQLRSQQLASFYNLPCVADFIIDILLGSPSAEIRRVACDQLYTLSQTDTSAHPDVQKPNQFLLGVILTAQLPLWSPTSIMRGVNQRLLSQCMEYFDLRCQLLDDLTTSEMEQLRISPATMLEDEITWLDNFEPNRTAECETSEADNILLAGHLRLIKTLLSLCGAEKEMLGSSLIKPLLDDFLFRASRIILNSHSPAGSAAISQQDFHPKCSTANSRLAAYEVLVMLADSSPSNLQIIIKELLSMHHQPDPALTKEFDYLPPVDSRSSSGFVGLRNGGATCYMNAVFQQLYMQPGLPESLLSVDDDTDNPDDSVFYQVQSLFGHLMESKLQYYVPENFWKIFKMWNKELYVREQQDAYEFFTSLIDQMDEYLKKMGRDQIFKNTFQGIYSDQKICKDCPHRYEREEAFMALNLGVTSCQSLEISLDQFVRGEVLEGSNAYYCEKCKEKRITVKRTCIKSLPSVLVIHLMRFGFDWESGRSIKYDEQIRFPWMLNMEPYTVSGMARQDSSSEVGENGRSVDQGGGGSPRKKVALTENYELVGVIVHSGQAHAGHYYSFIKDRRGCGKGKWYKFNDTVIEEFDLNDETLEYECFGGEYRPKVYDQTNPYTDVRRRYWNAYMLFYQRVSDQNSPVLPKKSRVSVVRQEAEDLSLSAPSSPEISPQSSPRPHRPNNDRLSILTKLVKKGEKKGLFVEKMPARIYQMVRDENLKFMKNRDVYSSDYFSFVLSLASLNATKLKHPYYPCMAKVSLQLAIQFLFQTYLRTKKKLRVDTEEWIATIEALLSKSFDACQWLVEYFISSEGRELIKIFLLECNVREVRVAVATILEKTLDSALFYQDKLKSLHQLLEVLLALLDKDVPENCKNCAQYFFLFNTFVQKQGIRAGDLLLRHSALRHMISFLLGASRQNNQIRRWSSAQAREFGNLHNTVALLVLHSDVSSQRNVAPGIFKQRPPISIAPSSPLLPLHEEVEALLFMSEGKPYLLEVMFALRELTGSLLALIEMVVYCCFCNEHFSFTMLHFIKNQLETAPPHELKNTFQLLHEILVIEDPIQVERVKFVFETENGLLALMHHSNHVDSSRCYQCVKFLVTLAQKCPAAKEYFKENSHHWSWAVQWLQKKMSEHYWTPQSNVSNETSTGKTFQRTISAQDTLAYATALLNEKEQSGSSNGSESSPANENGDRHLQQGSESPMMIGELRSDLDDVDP

O=C(CCl)N1CCN2C(=O)CCC2C1 (stereo not given)
inactive: [1] 0.0407 | [2] -0.0658 | [3] 0.14 | [4] -0.508 | [5] -0.38
